An excerpt weighted towards active compounds, which were near 3.6% of everything screened.
NPSR antag: neuropeptide S receptor (human) antagonism, cAMP; 1% of 220,000 active; CHO-NPSR cells, cAMP TR-FRET, antagonist mode; Q6W5P4; Potency, µM (titrated, usually from 38.3 µM), for the others: at the top dose activity change, negative = inhibition, actives largely listed as inhibitors; AID 1461; note: % is set by controls: 0 for no effect and ±100 for the full control effect; nearly all actives have a fitted effect of over 50% in size
Target sequence (Q6W5P4 whole entry, looked up): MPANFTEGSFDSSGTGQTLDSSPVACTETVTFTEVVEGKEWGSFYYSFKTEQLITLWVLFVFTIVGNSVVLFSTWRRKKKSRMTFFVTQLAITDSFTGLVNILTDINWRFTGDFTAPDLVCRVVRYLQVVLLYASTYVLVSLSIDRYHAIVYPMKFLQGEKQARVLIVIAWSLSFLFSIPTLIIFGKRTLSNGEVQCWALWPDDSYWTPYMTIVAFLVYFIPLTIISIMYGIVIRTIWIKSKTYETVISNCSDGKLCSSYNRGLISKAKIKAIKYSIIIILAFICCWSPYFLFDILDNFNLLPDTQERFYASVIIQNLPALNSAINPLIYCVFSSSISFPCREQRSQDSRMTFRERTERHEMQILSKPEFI
IMPase Li cell: IMPase inhibition in cells with lithium potentiation; CHO-M1 cells, IP1 TR-FRET (IP-One), carbachol + lithium; 0.35% of 210,000 active; AID 1457; Potency, µM (top dose mostly 59.4 µM), for inactives: at the highest dose activity, negative = IMPase inhibition, most hits filed as inhibitors;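 note: IP1 builds up when IMPase is blocked and the TR-FRET signal falls; plate controls were basal vehicle for no effect and high inhibitor control for full effect; nearly all actives have a fitted effect of over 50% in size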
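CHO cells stably expressing M1 receptor (2000/well) were cultured 16–30 h, then exposed to compounds with a small lithium addition for 30 min at 37C. IP1 was measured by TR-FRET competition; AC50 from Hill fits.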
KDM4E inh: blocks human JMJD2E demethylase activity. B2RXH2. JMJD2E catalytic domain, FDH-coupled NADH fluorescence (FDH is formaldehyde dehydrogenase). Potency, µM (doses to about 57.1 µM), for inactives: at the highest dose activity change, negative = inhibition, hits mostly inhibitors. 1.6% of 230,000 active. AID 2147; active = well fitted inhibition curve with a large enough effect, not every such curve was filed as active; inconclusive = small, poorly fitted or top-dose-only effect, or another doubt; inactive = no such curve, though single readings can be large or run the other way;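 note: 0% = wells with enzyme and -100% = buffer wells without enzyme; nearly all actives have a fitted effect of over 50% in size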
Target sequence (B2RXH2 1-337 limits assumed): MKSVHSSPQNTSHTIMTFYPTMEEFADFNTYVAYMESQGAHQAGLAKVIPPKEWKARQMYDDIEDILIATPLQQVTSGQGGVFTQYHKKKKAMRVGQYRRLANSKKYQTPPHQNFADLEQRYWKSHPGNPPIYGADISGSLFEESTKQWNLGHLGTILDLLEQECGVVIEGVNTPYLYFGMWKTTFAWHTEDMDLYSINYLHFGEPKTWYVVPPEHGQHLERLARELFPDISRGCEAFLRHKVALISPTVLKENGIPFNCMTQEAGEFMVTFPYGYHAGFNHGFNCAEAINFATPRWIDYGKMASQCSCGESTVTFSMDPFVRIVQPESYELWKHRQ
KAT2A inh: blocks human GCN5L2 histone acetyltransferase; GCN5L2 HAT assay, ThioGlo1 CoA-SH fluorescence; Potency, µM (series often up to 58.9 µM), without a hit: top-dose activity change, negative = inhibition, actives largely listed as inhibitors; 0.21% of 390,000 active; AID 504327; note: % is set by controls: 0 for no effect and ±100 for the full control effect
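Enzyme at 20nM final was mixed with library compounds for 15 min at room temperature. Peptide H3(1-25) at 75uM, acetyl-CoA at 70uM and ThioGlo1 at 50uM were then added. Plates were read immediately and after 20 min (Ex340nm/Em540nm).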
Sfp inh: inhibitors of Bacillus subtilis Sfp phosphopantetheinyl transferase. Q9F4F7. Biochemical Sfp PPTase activity, qHTS. Potency, µM, without a hit: largest response in the series, negative = inhibition, most hits filed as inhibitors. 3.5% of 310,000 active. AID 1490;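 note: the enzyme is Sfp with the accession as filed and its product quenches rhodamine fluorescence; 0% = enzyme reaction without inhibitor and -100% = no enzyme wells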
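With Hepes-Na pH 7.6 buffer containing 10 mM MgCl2, Sfp (15 nM) modified BHQ-2-YbbR (12.5 uM) using rhodamine-CoA (5 uM). Two reads 30 minutes apart at 525/598 nm yielded each well's rate.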
Epigenetic derep: derepresses silenced GFP reporter in murine cells. murine LDR cells, GFP reporter derepression, 30 h. Potency, µM (titrated, usually from 53.9 µM), without a hit: at the highest dose GFP activation, usual class: activators. 0.2% of 280,000 active. AID 1865; note: % of control where 0% means no effect; nearly all actives have a fitted effect of over 60% in size
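Reporter derepression read as number of fluorescent GFP-positive objects, 20-120 um in size, counted by laser-scanning cytometer. Mouse LDR line with an epigenetically silenced CMV-GFP locus; compound incubation 30 h, 37 C.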
* = called active by the depositor; ! = not confirmed by another sample; [ ] = remark or other dose. Unless noted, calls come from the whole dose curve; as a rule, active = well fitted curve in the direction sought with a large enough effect; inconclusive = small, poorly fitted or top-dose-only effect, or another doubt; inactive = no such curve, though single readings can be large; an effect the other way counts as inactive or inconclusive. Potency is the fitted concentration of half-maximal effect.

`O=C1/C(=C/c2ccco2)SC(=S)N1CC1CCCO1` (stereo unspecified) gave NPSR antag 57.4%, KDM4E inh 11.2µM*, KAT2A inh 1.4%, Sfp inh 17.8µM* and Epigenetic derep 0.2%.
For N#Cc1ccc(Oc2nc(C#N)cc(-c3ccccc3)n2)cc1 the results were NPSR antag -17.0%, IMPase Li cell 8.9%, KDM4E inh inconclusive, KAT2A inh -7.9%, Sfp inh 39.8µM* and Epigenetic derep -0.9%.
N#CCC(=O)NN was read as KAT2A inh -7.1% and Sfp inh 8.4%.
`COCCNC(=O)CNC(c1ccccc1)c1ccccc1` gave NPSR antag 3.6%, IMPase Li cell 13.5%, KDM4E inh 5.1%, KAT2A inh -4.5%, Sfp inh 44.7µM* and Epigenetic derep 2.7%.
COc1cccc(CNC(=O)Nc2cccs2)c1 was read as NPSR antag -4.9%[46.1 µM], IMPase Li cell -0.3%[38.3 µM], KDM4E inh -20.9%, KAT2A inh -1.6%, Sfp inh 44.7µM* and Epigenetic derep -1.9%.
Screening COc1cc2ncnc(Nc3cccc(Cl)c3)c2cc1OC returned NPSR antag -25.8%[46.1 µM], IMPase Li cell 31.8%, KDM4E inh inconclusive, KAT2A inh inconclusive, Sfp inh 56.2µM*! and Epigenetic derep -0.2%.
Oc1ccccc1C(=S)N1CCN(C(=S)c2ccccc2O)CC1 was read as KAT2A inh 6.4% and Sfp inh 28.2µM*.
For CCOC(=O)c1c(NC(=S)NC)sc2c1CC(C)(C)SC2 the results were NPSR antag -32.3%, IMPase Li cell -13.3%, KDM4E inh inconclusive, KAT2A inh 16.4%, Sfp inh 20µM* and Epigenetic derep 0.0%.
For CCCCCCC1=Cc2cc(OC)c(OC)cc2C(C2(C(=O)OCC)CCCC2=O)O1 (stereo unspecified) the results were Sfp inh -10.9% and Epigenetic derep 1.1%[10.1 µM].
Screening CCS(=O)(=O)c1ccc2oc(Nc3ccc(C(C)C)cc3)nc2c1 returned NPSR antag -22.6%[46.1 µM], IMPase Li cell 13.8%[38.3 µM], KDM4E inh inconclusive, KAT2A inh -2.3%[0.501 µM], Sfp inh 17.8µM* and Epigenetic derep -1.0%.
For CCc1ccc2nc(N(CCCN(C)C)C(=O)c3ccc(S(=O)(=O)N4CCc5ccccc5C4)cc3)sc2c1 the results were KAT2A inh -1.5% and Sfp inh 63.1µM*.
Screening COCCNC(=O)c1ccccc1NC(=O)c1ccccc1SC returned NPSR antag 4.4%, IMPase Li cell 6.4%, KDM4E inh -1.3%, KAT2A inh 2.1%, Sfp inh 56.2µM* and Epigenetic derep 2.9%.
`Cn1nc(-c2ccc(Cl)cc2)c2cc(C(=O)NCCCN3CCCC3)sc21` gave NPSR antag 10µM*, IMPase Li cell 7.7%[38.3 µM], KDM4E inh inconclusive, KAT2A inh -3.7%, Sfp inh -7.0% and Epigenetic derep 0.8%.
Screening Cc1cc(C)c2oc(-c3ccc(C)c(NC(=S)NC(=O)/C=C/c4ccco4)c3)nc2c1 returned NPSR antag -21.1%[46.1 µM], IMPase Li cell 1.4%, KDM4E inh -3.0%, KAT2A inh -14.2%, Sfp inh 39.8µM* and Epigenetic derep 1.8%.
`Cc1cccc(NC(=S)N/C(=N/S(=O)(=O)c2ccccc2)c2ccccc2)c1` gave NPSR antag -14.6%[46.1 µM], IMPase Li cell 29.7%[38.3 µM], KDM4E inh 5.4%, KAT2A inh 1.4%, Sfp inh inconclusive and Epigenetic derep 0.9%.
COC(=O)C1(C)C=C2C(=C(c3ccccc3)C(=O)C2C)CN1 (stereo unspecified) was read as IMPase Li cell -9.0%, KDM4E inh -21.2%, Sfp inh 16.8% and Epigenetic derep 0.4%.
CCOc1ccccc1/C=N/Nc1nc(C)cc(=O)[nH]1 was read as KAT2A inh 3.3% and Sfp inh -10.4%.
Screening CCNc1ncc2nc(-c3cccs3)c(=O)n(Cc3cccs3)c2n1 returned IMPase Li cell -6.9%, KAT2A inh -7.8% and Sfp inh -24.0%.
For COc1cccc(C(=S)N2CCCC2)c1OC the results were KAT2A inh -11.1% and Sfp inh 50.1µM*.
Screening COC(=O)c1c(Cl)c2n3ccccc3c(C)c(-c3ccccc3)c-2c1C(=O)OC returned NPSR antag 6.4%, IMPase Li cell 10µM*, KDM4E inh inconclusive, KAT2A inh -5.8%, Sfp inh -28.4% and Epigenetic derep 6.5%.
For O=C1/C(=C/c2ccncc2)SC(=S)N1Nc1ccccc1 the results were NPSR antag 6.2%[7.67 µM], KDM4E inh inconclusive, KAT2A inh -15.8%, Sfp inh inconclusive and Epigenetic derep -2.4%.
`CC(C)(C)c1ccc(/C=C/C(=O)c2ccc(NC3=NCCCS3)cc2)cc1` gave NPSR antag 7.94µM*, IMPase Li cell -16.1%, KDM4E inh -4.0%, KAT2A inh -20.5%, Sfp inh inconclusive and Epigenetic derep 0.0%.
CC1(C)OC(C(O)(c2cc(F)c(F)c(F)c2)c2cc(F)c(F)c(F)c2)C(C(O)(c2cc(F)c(F)c(F)c2)c2cc(F)c(F)c(F)c2)O1 (stereo unspecified) was read as Sfp inh -5.5% and Epigenetic derep 1.1%[10.1 µM].
`Cc1ccc(C)c(NC(=O)CSc2ccc(-c3ccco3)nn2)c1` gave NPSR antag -1.7%[46.1 µM], IMPase Li cell -22.2%, KDM4E inh 10.4%, KAT2A inh 19.4%, Sfp inh 14.1µM* and Epigenetic derep 6.7%.
Screening NC(=O)c1ccsc1NC(=O)COC(=O)/C=C/c1ccccc1 returned KAT2A inh -4.4%.
COc1ccc(-c2ccoc2)cc1C1C2C=CCC(C)C2C(=O)N1Cc1ccccc1 (stereo unspecified) was read as Sfp inh -15.3%.
N=c1c2c(ncn1Cc1ccco1)Oc1ccc3ccccc3c1C2c1ccccc1 (stereo unspecified) was read as NPSR antag inconclusive, IMPase Li cell 15.5%, KDM4E inh 6.4%, KAT2A inh -11.1%, Sfp inh 22.4µM* and Epigenetic derep -0.9%.
For O=c1oc2ccccc2c2c1C1O[C@](c3ccsc3)(Cc3ccccc31)O2 the results were KAT2A inh -23.6%[12.7 µM] and Sfp inh -11.9%.
